According to publication PMC4336329 (PLoS ONE, 2015):
Hit rate of the full screen: of about 310,000 compounds, about 14,000 (4.5%) showed an effect of 50% or more. Effects have a minus sign here. The sample holds strong results, similar compounds and a random draw of the others, so the mix is not that of the screen.

target: human ether-à-go-go-related gene (hERG) potassium channel (human, UniProt Q12809); assay: primary screen, population patch clamp on CHO cells stably expressing hERG; higher = less effect of the substance
Sequence (Q12809 whole entry, looked up): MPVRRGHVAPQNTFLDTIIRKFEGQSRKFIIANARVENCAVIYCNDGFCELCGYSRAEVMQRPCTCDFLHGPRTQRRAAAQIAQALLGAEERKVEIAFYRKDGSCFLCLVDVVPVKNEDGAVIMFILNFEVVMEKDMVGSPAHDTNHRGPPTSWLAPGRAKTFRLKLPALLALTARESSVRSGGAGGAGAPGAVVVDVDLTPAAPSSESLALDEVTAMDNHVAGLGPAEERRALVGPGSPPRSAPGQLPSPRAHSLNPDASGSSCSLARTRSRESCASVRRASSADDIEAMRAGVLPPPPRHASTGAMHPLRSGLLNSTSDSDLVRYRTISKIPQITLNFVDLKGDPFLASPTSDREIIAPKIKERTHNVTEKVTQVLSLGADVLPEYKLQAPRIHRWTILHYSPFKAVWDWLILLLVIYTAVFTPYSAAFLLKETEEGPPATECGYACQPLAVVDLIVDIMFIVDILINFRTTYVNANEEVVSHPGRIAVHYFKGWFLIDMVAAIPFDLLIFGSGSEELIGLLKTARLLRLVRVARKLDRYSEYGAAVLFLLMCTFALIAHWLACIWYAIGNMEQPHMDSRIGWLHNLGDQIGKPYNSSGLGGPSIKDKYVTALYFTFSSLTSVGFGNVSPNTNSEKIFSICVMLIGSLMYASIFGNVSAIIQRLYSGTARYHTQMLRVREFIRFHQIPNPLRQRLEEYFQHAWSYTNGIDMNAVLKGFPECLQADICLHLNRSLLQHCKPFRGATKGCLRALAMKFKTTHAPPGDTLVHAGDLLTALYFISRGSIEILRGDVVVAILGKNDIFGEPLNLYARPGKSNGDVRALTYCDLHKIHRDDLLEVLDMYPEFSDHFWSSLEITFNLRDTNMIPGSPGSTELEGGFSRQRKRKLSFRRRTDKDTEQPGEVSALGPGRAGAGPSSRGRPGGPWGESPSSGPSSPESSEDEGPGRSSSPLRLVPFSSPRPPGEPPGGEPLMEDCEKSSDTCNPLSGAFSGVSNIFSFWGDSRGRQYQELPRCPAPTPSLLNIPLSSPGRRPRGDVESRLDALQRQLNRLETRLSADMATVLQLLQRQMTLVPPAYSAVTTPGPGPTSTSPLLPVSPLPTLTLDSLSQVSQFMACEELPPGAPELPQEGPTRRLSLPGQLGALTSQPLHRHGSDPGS
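Note: peak tail current of the secondary pulse compared with the same well before compound.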

Compound	hERG current change (%, negative = inhibition) at 10uM [%]
CCC(NC(=O)CNC(=O)CNC(=O)c1ccc(Cl)cc1Cl)c1ccc(C)cc1 (stereo not shown)	22.2
COc1cc2nc(N(CCCN(C)C)C(=O)c3ccc(S(=O)(=O)N(C)C4CCCCC4)cc3)sc2cc1OC.Cl	-51.6
CN1CCCN(C(=O)COc2ccc(F)cc2F)CC1	-3.55
CCCc1cc(=O)oc2cc(OCC(=O)N3CCN(Cc4ccc5c(c4)OCO5)CC3)ccc12	-57
Cc1noc(/C=C/c2nn(C)cc2Cl)c1[N+](=O)[O-]	16.6
Cc1cc(OC(=O)CCCNC(=O)OC(C)(C)C)c2c3c(c(=O)oc2c1)CCC3	-9.18
C#Cc1ccc([C@@H]2C=C(C(=O)N3CCN(Cc4ccc5c(c4)OCO5)CC3)O[C@H](OCCCCO)C2)cc1	-64.1
CSc1ccc(S(=O)(=O)N2CCC(C(=O)N3CCOCC3)CC2)cc1	2.57
CCOC(=O)c1cnc2c(Cl)cccc2c1NCCCN1CCOCC1	-44.7
CCOC(=O)c1ccc(NC(=O)c2ccc3c(c2)C(=O)N(CC2CCCO2)C3=O)cc1 (stereo not shown)	-1.87
NC(=O)c1oc2ccccc2c1NC(=O)c1ccc(F)cc1	10.9
CCOC(=O)N1CCC(NC(=O)c2cc(C(=O)Nc3ccc(OCC)cc3)ccc2CO)CC1	9.27
CNC(=O)[C@@H]1C[C@H]1[C@@H](NC(=O)OCc1ccccc1)c1ccccc1	-48.3
COc1ccc(CCNC(=O)C2CCN(C(=O)c3cccc(Cl)c3)CC2)cc1OC	11.5
C=CCOc1ccc(/C=N/NC(=O)C(=O)N2CCCCCC2)cc1OC	16.5
CCN(CC(=O)NCc1ccc(F)cc1)CC(=O)Nc1ccc(S(=O)(=O)N2CCCC2)cc1	-22.8
COc1ccc(/C=C/CN2CCN(Cc3ccccc3)C(CCO)C2)cc1 (stereo not shown)	-51.9
CCN(CC)C(=O)CC(c1ccc2c(c1)OCO2)c1c(OC)cc(OC)c2c(-c3ccccc3)cc(=O)oc12 (stereo not shown)	5.08
CC(C)OCCCNC(=O)CN1CCN(Cc2ccc(Cl)cc2)C1=O	11.6
CN(CC(=O)Nc1ccccc1C(=O)N1CCCC1)S(=O)(=O)c1ccc(Cl)cc1	-22.8
O=C(NCCO)c1cc2cc(Cl)cc(Cl)c2oc1=O	-3.65
O=C(C[n+]1ccccc1)c1ccc(Cl)cc1.[I-]	10
CC1(C)CC2CC(C)(CN2C(=O)c2cc(-c3ccccc3O)on2)C1 (stereo not shown)	12.7
CCOc1ccc(CSC2=NCCN2)cc1Cl.Cl	-50.9

Compound	hERG current change (%, negative = inhibition) at 10uM [%]
C[n+]1ccc(C(=O)N/N=C/c2ccco2)cc1.[I-]	26.7
Cc1noc2ncnc(N3CCN(c4cccc(Cl)c4)CC3)c12	-52
Cc1cnc2c(c1)C(=O)c1ccccc1-2	13.6
O=C(CN(Cc1ccc(F)cc1)C(=O)CCC(=O)Nc1nccs1)NCc1ccccc1	-35.6
CC(C)c1ccc(NC(=O)C2CCN(C(=O)[C@@H]3Cc4ccccc4CN3)CC2)cc1	-67.4
NC(=O)[C@@H]1CCCN1Cc1nc(-c2ccc(C(F)(F)F)cc2)no1	-5.68
C/C(=N/NC(=O)CNC(=O)c1ccco1)c1ccco1	2.11
Cc1ccc2c(C)c(C(=O)N3CCC(N4CCC(C(=O)NC5CC5)CC4)CC3)oc2c1	-59.1
COCCN(Cc1nc(-c2ccc(-c3ccccc3)cc2)oc1C)C(C)C	-71.4
O=C(COc1ccc(Br)cc1)Nc1ccc(N2CCOCC2)cc1N1CCOCC1	-7.56
Brc1ccc(OCCCOc2cccc3cccnc23)cc1	6.35
CC(C)CCN1CCN(Cc2cccn2-c2ccc(Cl)cn2)CC1CCO (stereo not shown)	-64.8
c1coc(CNc2nc(-c3ccncc3)cs2)c1	-3.17
CSCC[C@H](NC(=O)c1cccs1)C(=O)N1CCC2(CC1)NCCc1[nH]cnc12	10.2
Cc1ccc(CN2CCN(CC(=O)N/N=C/c3c[nH]c4ccccc34)CC2)cc1	-36.3
COCC(C)NCc1cccc2ccccc12.O=C(O)C(=O)O (stereo not shown)	-0.173
CC(C)Nc1nnc(SCC(=O)Nc2ccc3c(c2)C(=O)c2ccccc2C3=O)s1	-2.55
CCOc1ccc(C(=O)N2CCc3cc(OC)c(OC)cc3C2)cc1OCC	2.45
O=c1[nH]c2ccc(S(=O)(=O)N3CCN(C4CCCCC4)CC3)cc2[nH]c1=O	0.776
C=CCn1c(CSc2nnc(-c3ccccc3)n2C)n[nH]c1=S	16.7
CCS(=O)(=O)Nc1ccc(C2=NN(C(=O)c3ccccc3)C(c3cccs3)C2)cc1 (stereo not shown)	4.84
O=C(CN1CCN(Cc2ccccc2Cl)CC1)N=Nc1c(O)[nH]c2ccccc12	-61.3
COc1cc(OC)c(/C=N/NC(=O)c2ccc(Cn3nc([N+](=O)[O-])cc3C)cc2)c(OC)c1	-37.1
O=S(=O)(N/N=C\c1ccc(-c2ccccc2Cl)o1)c1ccccc1	10.4

Compound	hERG current change (%, negative = inhibition) at 10uM [%]
O=C(Cn1[nH]c(=O)c2ccccc2c1=O)Nc1cccc(S(=O)(=O)N2CCCCCC2)c1	-13.2
Nc1ccccc1-c1nnc(SCc2ccccc2Cl)[nH]c1=O	-0.313
CC(C)(Oc1ccc(Cl)cc1)C(=O)NCC(c1ccco1)N1CCCCC1 (stereo not shown)	-20.2
CCCN1CCN(CC(=O)Nc2nc3ccccc3s2)CC1	-49.9
CCN(CC)S(=O)(=O)c1ccc(NC(=O)c2cc(C(=O)OC)cc([N+](=O)[O-])c2)cc1	10.3
CC(C)C[C@@H](CO)N1CCN(Cc2ccc(Br)cc2)CCC1=O	-13.5
O=C(CCN1C(=O)c2ccccc2C1=O)Nc1sc2c(c1C(=O)NCc1ccco1)CCCC2	-13.2
Cc1ccc(OCC(=O)NNC(=S)NC(=O)C2CC2)c(C)c1	23.2
Cc1ccc(S(=O)(=O)c2c(C)cc(C)[nH]c2=O)cc1	20.3
CC(=O)c1ccc(-c2ccccc2OC(F)(F)F)o1	-10.7
O=C(c1cc(F)ccc1F)C1CCCN(C(=O)c2ccc3nccnc3c2)C1 (stereo not shown)	-50.2
Cc1cc(C)n(/N=C/c2ccccc2)c(=O)c1C#N	17
C=CCNc1c2c(nc3ncnn13)CC(C)CC2 (stereo not shown)	-14.8
Cn1ccnc1SCCNC(=O)C1CCC(=O)N(Cc2ccc(Cl)cc2)C1 (stereo not shown)	-3.3
COc1cccc(-c2sc3ccc(OC)cc3c2C#CCCO)c1	-7.87
CCCC(=O)Nc1ccccc1N1CCN(C(=O)c2ccccc2)CC1	-46
O=C(c1cccnc1)N1CCN(c2ccc([N+](=O)[O-])cc2Cl)CC1	-65
COc1ccc(-n2c(-c3ccc(Br)cc3)c[n+]3c2CCC3)cc1.[Br-]	-56
O=C(CCc1nnc(CCc2ccccc2)o1)N1CCCCC1CCn1cccn1 (stereo not shown)	-51.1
CCOC(=O)CN1CC23C=CC(O2)C(C(=O)Nc2cc(OC)ccc2OC)C3C1=O (stereo not shown)	-3.04
COc1ccc(N(CC(=O)NCc2ccc(F)cc2)S(=O)(=O)c2c(C)n[nH]c2C)cc1	-26.5
O=C(O)c1cccc(Cn2c(Cl)c(/C=N/NC(=O)c3ccco3)sc2=O)c1	38.3
COc1ccc([N+](=O)[O-])cc1C(=O)NC1CCN(Cc2ccccc2)CC1.Cl.O	-55.3
COc1ccc(N2CC(C(=O)N3CCN(Cc4ccc5c(c4)OCO5)CC3)CC2=O)cc1 (stereo not shown)	-19

Compound	hERG current change (%, negative = inhibition) at 10uM [%]
COCC1CCN(C(=O)c2ccc3oc(Cc4ccccc4)nc3c2)C1 (stereo not shown)	-0.23
O=C(CSc1nnc(-c2ccc(S(=O)(=O)N3CCCC3)cc2)o1)NCc1ccco1	-7.57
CCCCn1c(N)c(N(CCOC)C(=O)c2cc(S(=O)(=O)N3CCOCC3)ccc2F)c(=O)[nH]c1=O	16.1
O=C(OCn1ncc(Cl)c(Cl)c1=O)c1ccc(F)cc1	-3.74
Cc1cccc(N2CCN(C(=O)Cn3cccc3)CC2)c1C	2.77
COCCNC(=O)CN1CCN(S(=O)(=O)c2ccc3c(c2)CCCC3)CC1	-7.28
CCC(C)n1c(=N)c(C#N)cc2c(=O)n3ccccc3nc21 (stereo not shown)	-40.9
CCOc1ccccc1N(CC)C(=O)Cn1ncc2c(=O)oc3ccccc3c21	-26.1
O=C(NCc1ccccc1)N1CCC(CO)(Cc2cccc(F)c2)CC1	-12.8
O=C(CCC(=O)OCC(=O)c1ccc([N+](=O)[O-])cc1)NC1CCCCC1	-0.724
CCCCCCC1CC(CC(=O)Nc2ccc([N+](=O)[O-])cc2)C(=O)O1 (stereo not shown)	-12.4
NS(=O)(=O)c1cccc(NC(=O)CC2(CC(=O)O)CCCC2)c1	33.9
CN1CCN(c2nc(-c3cccs3)nc3ccccc23)CC1	-73.9
Cc1cc(Cl)ccc1NC(=S)NCCc1ccc(S(N)(=O)=O)cc1	-16.1
COc1ccc2nc(NC(=O)[C@@H]3CCCN3C(=O)c3cccs3)sc2c1	-56.4
Cn1nnc2c[n+](CC(=O)c3ccc(Cl)cc3)cc(Br)c21.[Br-]	-24.7
COC(=O)C1=C(c2cc3ccccc3s2)C[C@@H]2CC[C@H]1N2C(=O)NCCNC(C)=O	2.06
Cc1ccc(S(=O)(=O)Cc2ccc(C(=O)N3CCN(c4cc(C)ccc4C)CC3)o2)cc1	-18.7
O=C(c1cc(COc2ccc(F)cc2F)on1)N1CCN(C(=O)c2ccco2)CC1	-57.3
Cc1ccc(NC(=O)Cn2c(/C=C/c3ccccc3)nc3ccccc32)cc1C	-0.723
CSc1ncccc1C(=O)N1CCCC(N2CCN(c3ccccc3F)CC2)C1 (stereo not shown)	-12.4
Cc1cccc(N(CC(=O)NCCSCc2ccccc2)S(C)(=O)=O)c1C	-17.4
